Screening data as filed in PubChem BioAssay.
DAT uptake mod: changed human dopamine transporter uptake under cocaine IC80; Q01959; B-score at 10 µM; 110,000 tested, 1.3% active; AID 449768; LLC-PK1 hDAT cells, [14C]-dopamine uptake with cocaine IC80; actives deviate in either direction;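 active = Z score or B-score, a plate-position-corrected score, falls beyond the plate's 99.7% confidence bounds, in either direction; inactive = both scores lie inside the 99.7% bounds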;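 also: scored against the spread of the other compound wells on the same plate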
Target sequence (Q01959 whole entry, looked up): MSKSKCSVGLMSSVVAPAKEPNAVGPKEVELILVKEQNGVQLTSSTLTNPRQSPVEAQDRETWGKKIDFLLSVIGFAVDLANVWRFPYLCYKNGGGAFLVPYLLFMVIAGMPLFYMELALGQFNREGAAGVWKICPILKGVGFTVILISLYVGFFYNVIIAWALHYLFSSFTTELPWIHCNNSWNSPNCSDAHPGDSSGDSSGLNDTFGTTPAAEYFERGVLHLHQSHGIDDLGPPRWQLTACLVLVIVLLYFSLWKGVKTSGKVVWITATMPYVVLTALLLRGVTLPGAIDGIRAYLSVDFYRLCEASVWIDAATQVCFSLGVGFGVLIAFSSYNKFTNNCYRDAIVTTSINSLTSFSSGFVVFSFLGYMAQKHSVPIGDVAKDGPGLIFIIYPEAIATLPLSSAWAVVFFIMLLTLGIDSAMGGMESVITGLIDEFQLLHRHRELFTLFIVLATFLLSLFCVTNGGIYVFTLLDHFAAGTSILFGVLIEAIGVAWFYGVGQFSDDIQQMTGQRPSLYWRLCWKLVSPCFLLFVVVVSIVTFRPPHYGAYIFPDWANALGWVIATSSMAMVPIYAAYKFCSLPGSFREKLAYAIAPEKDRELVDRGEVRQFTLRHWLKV
MRP-1 activ: activates MRP-1; H69AR cells + doxorubicin, viability rescue, CellTiter-Glo; 140,000 tested, 0.61% active; viability increase, % at 10 µM; AID 799;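 active = viability gain under doxorubicin at or above a set limit, the compound median plus 3 SD, cut at about 4.7% in these data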;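 also: MRP-1 overexpressing cells given doxorubicin 25 µM after compound pretreatment; 18-22 h compound pretreatment then 72 h with doxorubicin before readout; 0% = doxorubicin-only wells and 100% = vehicle-treated cells without doxorubicin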
MRP reversal: MRP-mediated drug resistance reversal | H69AR cells + 2 uM doxorubicin, CellTiter-Glo, 72 h | differential viability (reversal), % at 10 µM | 85,000 tested, 0.04% active;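 active = viability drop by adding the cancer drug above about 55%, with treated viability meeting a 40% cutoff, limit read from the data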;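 also: viability without doxorubicin minus viability with 2 µM doxorubicin for each compound; larger differential means the compound sensitizes cells more to doxorubicin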
* hit, by the source's call; nt = no result shown. A selection: hits, their analogues and other compounds. The true share with any hit is near 1.5%.

SMILES	DAT uptake mod	MRP-1 activ	MRP reversal
CCOC(=O)C1=C(COc2ccccc2)NC(=O)NC1c1ccc2ccccc2c1 (centres undefined)	0.94	nt	nt
CCN(Cc1cc2cc(OC)ccc2[nH]c1=O)C(=O)c1ccncc1	-0.5	-1	2
COC(=O)CCCC1=CC2=CC(=O)C(C)(OC(=O)c3cccs3)C(=O)C2=CN1CCN1CCOCC1 (centres undefined)	-2.2	nt	nt
O=C(Nc1nc(-c2cccs2)c(-c2cccs2)s1)C1CCCC1	nt	1	nt
COc1cc2c(cc1NC(=O)CC1SC(N3CCCC3)=NC1=O)oc1ccccc12 (centres undefined)	-8.3*	1	-2
CCCOc1ccc(CSc2ncn[nH]2)cc1	0.42	7.4*	14
Cc1ccc(N2CCN(C(=O)c3ccccc3NC(=O)C3CC=CCC3C(=O)O)CC2)cc1 (centres undefined)	-0.07	0	nt
COC(=O)CC1SC(=O)NC1=O (centres undefined)	0.19	7.2*	14
COc1ccc(CC(=O)Nc2cccc(-c3nnc(-c4cccc(C)c4)o3)c2)cc1OC	3.1*	1	6
CCOc1ccc(-c2c(=O)n(OCc3ccc([N+](=O)[O-])cc3)c3ccccc3[n+]2[O-])cc1	nt	0	nt
CCOC(=O)c1oc2ccccc2c1NC(=O)c1cccc(OC)c1	0.16	2	1
COc1ccc2c(c1)c(=O)oc1cc(OCC(=O)N3CCC(C)CC3)ccc12	-0.26	-3	7
O=C(CSc1ncn[nH]1)N1CCN(S(=O)(=O)c2ccccc2)CC1	0.028	0	28
COc1cc([N+](=O)[O-])cc(CN2CCCCC2)c1O	-1.2*	-2	nt
C=CCn1c(NC)cc(=O)n(C)c1=O	-9.1*	0	-5
Cc1ccccc1OCCCC(=O)Nc1ccccc1C(F)(F)F	-0.65	-3	nt
CCOC(=O)C1CCCN(C(=O)COc2ccccc2O)C1 (centres undefined)	-0.77	1	17
Cc1cccc(NC(=S)NNC(=O)CCn2cc(C)cn2)c1	0.35	-2	nt
O=C1CCCC(O)=C1N=Nc1ccc2c(c1)OCO2	nt	7.7*	nt
COc1ccc(C(=O)/C=C\N2CCOCC2)cc1	-2.7*	-1	5
Cc1cnc(NC(=O)c2cc3c(C)nn(Cc4ccccc4Cl)c3s2)s1	nt	-3	nt
Cc1cc(=O)[nH]c(SCC(=O)Nc2nnc(CC(C)C)s2)n1	-0.49	0	7
O=C(Nc1c(C(=O)O)[nH]c2ccccc12)NC1CCCCC1	-2.1*	-4	-13
COc1ccccc1N(CC(=O)NCc1ccccc1)C(=O)CCC(=O)Nc1cc(C)ccn1	2.5*	-2	6
COc1ccc2[nH]c(C)c(C(=O)CN3CCOCC3)c2c1	-3*	-1	3
SMILES	DAT uptake mod	MRP-1 activ	MRP reversal
Nc1nonc1-c1nc2ccccc2n1CC(=O)N/N=C\c1ccc(-c2ccc(Cl)cc2)o1	0.14	0	nt
CC(=O)Nc1ccc(SC[C@H](c2ccccc2)N2CCN(CCc3ccccc3)CCC2=O)cc1	1.5	nt	nt
O=C(O)CC12C[C@H]3C[C@@H](C1)CC(n1ncc(N4CCN(c5ccccc5)CC4)c(Cl)c1=O)(C3)C2	nt	0	nt
COc1ccccc1N1CCN(c2nc3ccccn3c(=O)c2C=O)CC1	-0.029	-2	nt
Oc1ccc(N=C/C=C/c2ccc(Br)cc2)cc1-c1nc2ccccc2s1	nt	-4	nt
CCOC(=O)C1=C(C)OC(N)=C(C#N)C1c1c(C)nn(-c2ccccc2)c1Cl (centres undefined)	-7.4*	-2	nt
COc1ccc(C2CC(c3ccccc3)Nc3nc(N)nn32)cc1 (centres undefined)	2.5*	-2	-7
O=C(O)C1C2C=CC3(CN(Cc4ccccn4)C(=O)C13)O2 (centres undefined)	-1.2	0	-7
C=CCN(CC=C)C(=S)NC(=O)c1ccc(C)c(Br)c1	nt	-1	nt
O=C(Nc1ccccc1C(=O)N1CCOCC1)c1noc2c1CCCC2	3*	0	0
COC(=O)c1ccccc1NC(=O)c1noc2c1CCCC2	-1.6	-3	-9
O=C(CSc1nnc(-c2ccc(O)cc2)n1-c1ccccc1)CC(=O)Nc1ccccc1	nt	-2	nt
NC(=O)c1ccc(-n2nnnc2SCc2ccc(F)cc2)cc1	0.39	0	10
COCC(=O)Nc1nnc(COc2ccc(Cl)cc2)s1	0.01	5.4*	1
COc1cccc(C(=O)N(Cc2ccc(N(C)C)cc2)C2CCS(=O)(=O)C2)c1 (centres undefined)	2.6*	-1	5
CCc1nnc(NC(=O)c2ccc(COc3ccc(C)cc3)o2)s1	-0.00094	6.2*	5
Cc1nn(Cc2ccccc2)c2c1C(c1cccc(Cl)c1)C(C#N)=C(N)O2 (centres undefined)	0.79	0	-12
Cc1ccnc(NC(=O)CCC(=O)N(CC(=O)NCc2ccccc2)c2ccc3c(c2)OCO3)c1	0.28	-4	-15
Cc1ccc(S(=O)(=O)N/N=C/c2c(C)nn(-c3ccccc3)c2C)cc1	2.5*	-1	nt
Cc1cc2nc(/N=C(\N)NC(=O)N3c4ccccc4Sc4ccccc43)nc(C)c2cc1C	nt	12*	nt
O=[N+]([O-])c1cccc(N/N=C/c2cccc3ccccc23)c1	nt	-2	nt
Cc1ccc(NC(=O)C(C)c2ccc(-c3ccccc3)c(F)c2)cc1 (centres undefined)	-1.1	-1	nt
CCOc1cccc(-c2nnc3sc(C4CCCCC4)nn23)c1	1.9	-2	9
COc1ccc(Cn2nnnc2C(c2ccc(N(C)C)cc2)N2CCC(C)CC2)cc1 (centres undefined)	2*	-4	5
COC(=O)c1ncccc1SC	nt	-2	nt
SMILES	DAT uptake mod	MRP-1 activ	MRP reversal
Cc1ccc(O)c(C(CC(=O)N2CCCC2)c2ccccc2)c1 (centres undefined)	nt	-3	-6
O=C(O)CSc1nnc(-c2cccnc2)n1Cc1ccccc1	-7*	-1	0
COC(=O)[C@@]1(Cc2ccc(OC)cc2)[C@H]2c3cc(C(=O)N4CCCC4)n(Cc4c(CO)[nH]cc(C)c4=O)c3C[C@H]2CN1C(=O)c1ccccc1	-0.67	nt	nt
O=C(c1ccc(Br)o1)N1CCN=C1SCc1cccnc1	2.4*	5	-3
C=CCOC(=O)C1=C(C)OC(N)=C(C#N)C1c1c(C)nn(-c2ccccc2)c1Cl (centres undefined)	0.51	-2	-43
Cc1cc(Br)ccc1NC(=O)CNC(=O)CN(C)Cc1nc2ccccc2c(=O)[nH]1	-0.0085	4.9*	-19
CCNC(=S)N1CCN(S(=O)(=O)c2cccc(C(F)(F)F)c2)CC1	nt	-1	nt
CCN(CC)c1ccc(C2C(C(=O)OC(C)C)C(=O)CC(C)(O)C2C(=O)OC(C)C)cc1 (centres undefined)	1.1	-1	nt
O=C(Nc1ccn(Cc2c(F)c(F)cc(F)c2F)n1)c1ccc(COc2ccc(Cl)cc2Cl)o1	-1.6	13*	nt
COc1ccc(CC(=O)Nc2cccc(-c3nnc(-c4ccc(C)cc4)o3)c2)cc1OC	1.7	-1	nt
CC1CCN(C(=O)C2CCC(C)(C(=O)O)C2(C)C)CC1 (centres undefined)	nt	-1	nt
CCn1c(SCC(=O)N2c3ccccc3CC2C)nnc1-c1ccco1 (centres undefined)	2.2	nt	12
CN1CCC(=O)N(CCSc2ccc(Br)cc2)CC1	0.034	nt	nt
FC(F)(F)c1cc(CCN2C(=S)NC[C@@H]2CC2CCCCC2)cc(C(F)(F)F)c1	0.061	nt	nt
CCc1nnc(NC(=O)CCC(=O)N2CCN(CCc3ccccc3)CC2)s1	0.76	-1	-4
CC(=O)C(=Nc1ccccc1Cl)NNc1ccc(Cl)cc1	-1.2	4	-4
O=S(=O)(c1ccc(Cl)cc1)n1nnc2ccccc21	nt	0	11
